According to ChEMBL document CHEMBL1201862, “PubChem BioAssay data set” (2004):
The campaign covered roughly 420,000 compounds. About 50,000 (12%) were called active. Not shown: some 26% with an inconclusive outcome. This is one part of a sample in which actives are shown more often than they occur. The calls are words filed in the database; no cut-off is given here.

Each compound was assayed against Tyrosyl-DNA phosphodiesterase 1 (Homo sapiens) (UniProt Q9NUW8) (assay: qHTS for Inhibitors of human tyrosyl-DNA phosphodiesterase 1 (TDP1): qHTS in cells in presence of CPT.).
Format: functional

Sequence of Tyrosyl-DNA phosphodiesterase 1 (Homo sapiens) (Q9NUW8 whole entry): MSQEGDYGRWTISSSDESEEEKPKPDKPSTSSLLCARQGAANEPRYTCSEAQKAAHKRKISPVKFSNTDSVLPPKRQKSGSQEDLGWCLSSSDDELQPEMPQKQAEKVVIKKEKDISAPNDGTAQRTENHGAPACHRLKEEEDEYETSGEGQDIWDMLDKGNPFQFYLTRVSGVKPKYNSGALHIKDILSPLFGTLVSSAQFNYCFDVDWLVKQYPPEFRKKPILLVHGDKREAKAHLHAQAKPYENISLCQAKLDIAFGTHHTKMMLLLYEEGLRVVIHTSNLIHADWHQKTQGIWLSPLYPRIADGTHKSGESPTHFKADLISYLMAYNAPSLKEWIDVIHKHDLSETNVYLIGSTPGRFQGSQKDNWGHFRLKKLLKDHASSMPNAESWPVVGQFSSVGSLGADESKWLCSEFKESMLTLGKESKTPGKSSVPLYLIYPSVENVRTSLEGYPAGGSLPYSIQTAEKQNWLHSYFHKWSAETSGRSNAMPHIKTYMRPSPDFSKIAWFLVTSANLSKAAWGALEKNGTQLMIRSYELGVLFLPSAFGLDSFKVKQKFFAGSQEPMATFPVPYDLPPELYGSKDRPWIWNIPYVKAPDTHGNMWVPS

Potency, active:
COc1ccccc1/C=C/C(=O)c1cccs1 9.44 µM
ICCCCN1C=S(CI)c2ccccc21 (stereo not given) 10 µM
COc1ccc(OC)c(/C=C/c2cccc3c2N(CCCCI)C=S3/C=C/c2cc(OC)ccc2OC)c1 (stereo not given) 6.31 µM
CC(C)C(C)c1cccc2c1NC=S2C(C)C(C)C (stereo not given) 5.62 µM
Cc1cccc2c1N(CCCCI)C=S2C (stereo not given) 3.98 µM
